Data as given in the antibiotic and cytotoxicity screens of Wong et al. (2023).
The whole screen tested about 39,000 compounds, of which about 3,300 (8.5%) were called active. The entries come from a sample that favours actives as a whole.

Test system: HepG2
Assay: cytotoxicity call (relative viability < 0.9)
Conditions: 10 µM

Structure (SMILES) | cytotoxicity call
Cc1ccc(OC(=O)N(C)C[C@H]2OCc3ccccc3-c3ccccc3C(=O)N([C@H](C)CO)C[C@H]2C)cc1 | inactive
COc1ccc(CN(C)C[C@@H]2OCCCC[C@H](C)Oc3ccc(NC(=O)Nc4ccccc4)cc3C(=O)N([C@H](C)CO)C[C@H]2C)cc1 | inactive
COC1C(=O)C2(C)C(OC)CC3OCC3(OC(C)=O)C2C(OC(=O)c2ccccc2)C2(O)CC(OC(=O)C(O)C(NC(=O)OC(C)(C)C)c3ccccc3)C(C)=C1C2(C)C (configuration not stated) | active
CCCCCCCCCc1ccc(OCCOCCOCCOCCOCCOCCOCCOCCOCCO)cc1 | active
C[C@@H]1CN([C@@H](C)CO)C(=O)c2cccc(NC(=O)Nc3ccc(C(F)(F)F)cc3)c2O[C@@H]1CN(C)Cc1ccc(Cl)c(Cl)c1 | active
Cc1noc(C)c1NC(=O)N(C)C[C@@H]1OCCCC[C@H](C)Oc2ccc(NC(=O)Nc3cccc4ccccc34)cc2C(=O)N([C@@H](C)CO)C[C@H]1C | inactive
O=C1N[C@H]2[C@@H]1[C@@H]1C=C[C@H]2C1 | inactive
Cc1cc(C)n(-c2ccc(=O)n(CC(=O)N3CCN(S(=O)(=O)c4ccc(F)cc4)CC3)n2)n1 | inactive
Clc1ccc(C(c2ccc(Cl)cc2)[n+]2ccn(C[C@@H](OCc3ccc(Cl)cc3Cl)c3ccc(Cl)cc3Cl)c2)cc1 | active
O=C(C[C@@H]1CC[C@H]2[C@@H](COC[C@@H](O)CN2Cc2ccccc2F)O1)N[C@H]1CCN(Cc2ccccc2)C1 | inactive
C[C@@H]1CCCCO[C@@H](CN(C)C(=O)c2ccccc2)[C@H](C)CN([C@H](C)CO)C(=O)c2cc(NC(=O)Nc3ccccc3)ccc2O1 | inactive
COc1ccc(NC(=O)Nc2ccc3c(c2)C(=O)N([C@@H](C)CO)C[C@@H](C)[C@H](CN(C)Cc2ccc(C(F)(F)F)cc2)O3)cc1 | inactive
COc1cccc(NC(=O)N(C)C[C@@H]2Oc3ncc(C#Cc4ccncc4)cc3C(=O)N([C@@H](C)CO)C[C@@H]2C)c1 | inactive
Fc1ccccc1-c1nc2ccn(Cc3ccc(-c4ccc(C(F)(F)F)cc4C(F)(F)F)nn3)cc-2n1 | active
C[C@@H]1CN([C@H](C)CO)C(=O)c2cccc(NC(=O)C3CCOCC3)c2O[C@H]1CN(C)S(=O)(=O)c1cccs1 | inactive
C[C@@H]1CN([C@@H](C)CO)C(=O)c2ccccc2-c2ccccc2CO[C@H]1CN(C)Cc1ccccc1C(F)(F)F | inactive
CN(C)CCCCNC(=O)[C@@H]1C[C@@H]2C(=O)N[C@@H](CCCC[N+](C)(C)C)C(=O)N2[C@@H]1c1ccc(O)cc1 | inactive
CO[C@@H]1CN(C)C(=O)c2cc(NC(=O)C3CCOCC3)ccc2OC[C@@H](C)N(C(=O)C2CCOCC2)C[C@H]1C | inactive
CCCN(C)C[C@@H]1OCCCC[C@H](C)Oc2ccc(NC(=O)Nc3ccc4c(c3)OCO4)cc2C(=O)N([C@H](C)CO)C[C@@H]1C | inactive
COc1cccc(C#Cc2ccc3c(c2)O[C@H](CN(C)C(C)=O)[C@H](C)CN([C@@H](C)CO)S3(=O)=O)c1 | inactive
C[C@@H]1CN([C@H](C)CO)C(=O)c2c(c3ccccc3n2C)-c2ccccc2CO[C@@H]1CN(C)Cc1cccc(O)c1 | inactive
